Measured values as given in the supplement of paper PMC10849652.
Targets with a hit are over-represented here; the source holds about 7,900 in all. About 0.6% of all pairs of compound and target were hits.

What was measured:
Assay in all cases: log2 fold change, soluble protein after heating vs DMSO (PISA); higher = thermal stabilisation; K562 cells, 10 uM, 30 min; active = over 0.2 and 3.5 SD of the protein, either way, in both replicates (recomputed)
[1] = compound: COC1=CC=C(C=C1)CN2C=CC3=C2C=C(C=C3)C(=O)NO
How it was run: (§1)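 K562 cells at 2×10^6 cells/mL were given 10 μM compound for 30 min. Aliquots then went through 3 min of heating across 48°C-58°C, were pooled, and were extracted in PBS with 0.5% NP-40 at 4°C, and the supernatant after 21,000xg for 90 min was quantified by TMTpro 16plex LC-MS/MS with channel sums equalised. Thermal stability relative to control samples, from duplicates, is given as log2 fold change.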

[2] = compound: COc1cc(C(=O)O)ccc1NC(=O)[C@@H]1N[C@@H](CC(C)(C)C)[C@](C#N)(c2ccc(Cl)cc2F)[C@H]1c1cccc(Cl)c1F [idasanutlin]
How it was run: as §1

[3] = compound: COc1cc(Nc2ncc3c(n2)-c2ccc(Cl)cc2C(c2c(F)cccc2OC)=NC3)ccc1C(=O)O [alisertib]
How it was run: as §1

[4] = compound: COc1cc2ncnc(Nc3ccc(F)c(Cl)c3)c2cc1OCCCN1CCOCC1 [gefitinib]
How it was run: as §1

[5] = compound: COc1cccc2cc(-c3nc([C@H]4CC[C@H](C(=O)O)CC4)n4ncnc(N)c34)[nH]c12
How it was run: as §1

[6] = compound: C[C@@H](Oc1cc(-c2cnn(C3CCNCC3)c2)cnc1N)c1c(Cl)ccc(F)c1Cl [crizotinib]
How it was run: as §1

[7] = compound: C[C@H](Nc1ncnc2nc[nH]c12)c1cc2cccc(Cl)c2c(=O)n1-c1ccccc1 [duvelisib]
How it was run: as §1

[8] = compound: Cc1cc(Nc2cc(N3CCN(C)CC3)nc(Sc3ccc(NC(=O)C4CC4)cc3)n2)n[nH]1 [tozasertib]
How it was run: as §1

[9] = compound: Cc1cc(SCc2sc(-c3ccc(C(F)(F)F)cc3)nc2C)ccc1OCC(=O)O
How it was run: as §1

[10] = compound: Cc1ccc(-n2nc(C(C)(C)C)cc2NC(=O)Nc2ccc(OCCN3CCOCC3)c3ccccc23)cc1 [doramapimod]
How it was run: as §1

[11] = compound: CO[C@H]1C[C@@H]2CC[C@@H](C)[C@@](O)(O2)C(=O)C(=O)N2CCCC[C@H]2C(=O)O[C@H]([C@H](C)C[C@@H]2CC[C@H](n3cnnn3)[C@H](OC)C2)CC(=O)[C@H](C)/C=C(\C)[C@@H](O)[C@@H](OC)C(=O)[C@H](C)C[C@H](C)/C=C/C=C/C=C/1C [zotarolimus]
How it was run: as §1

[12] = compound: COc1cc2nc(-c3cc(F)ccc3O)nc(N[C@@H]3CNC[C@H]3C(C)(C)O)c2cc1OC
How it was run: as §1

[13] = compound: CS(=O)(=O)CCNCc1ccc(-c2ccc3ncnc(Nc4ccc(OCc5cccc(F)c5)c(Cl)c4)c3c2)o1 [lapatinib]
How it was run: as §1

[14] = compound: CS(=O)(=O)N1CCN(Cc2cc3nc(-c4cccc5[nH]ncc45)nc(N4CCOCC4)c3s2)CC1 [pictilisib]
How it was run: as §1

[15] = compound: C[C@@H]1COCCN1C2=NC(=NC(=C2)C3(CC3)S(=O)(=O)C)C4=C5C=CNC5=CC=C4
How it was run: as §1

[16] = compound: C[C@H](C1=CC=C(C=C1)C(=O)NC2=C3C=CNC3=NC=C2)N
How it was run: as §1

[17] = compound: Cc1cc(Nc2cc(CN3CCOCC3)c3nc(C)c(Cc4ccc(Cl)cc4F)n3n2)n[nH]1 [gandotinib]
How it was run: as §1

[18] = compound: Cc1ccc(C(=O)N(CCCN)[C@@H](c2nc3cc(Cl)ccc3c(=O)n2Cc2ccccc2)C(C)C)cc1 [ispinesib]
How it was run: as §1

[19] = compound: CON(C)C(=O)N1N=C(c2cc(F)ccc2F)S[C@@]1(CCCN)c1ccccc1 [filanesib]
How it was run: as §1

[20] = compound: CS(=O)(=O)c1ccc(-c2cnc(N)c(C(=O)Nc3ccccc3)n2)cc1
How it was run: as §1

Measured: log2 fold change

U2AF1L5 (UniProt P0DN76)
inactive: [1] -0.034 | [2] -0.051 | [3] -0.517 | [4] -0.048 | [5] -0.238 | [6] -0.105 | [7] -0.014 | [8] -0.025 | [9] 0.023 | [10] -0.1

TMEM104 (UniProt Q8NE00)
inactive: [1] 0.134 | [11] -0.01 | [2] -0.081 | [3] -0.012 | [12] 0.016 | [4] 0.061 | [5] 0.164 | [13] -0.156 | [14] -0.341 | [6] -0.145 | [15] 0.012 | [16] 0.009 | [7] 0.129 | [17] -0.087 | [9] -0.049 | [10] 0.112 | [18] -0.34

UTP20 (UniProt O75691)
inactive: [12] -0.087 | [13] 0.076 | [15] -0.379 | [8] 0.021

TMEM41A (UniProt Q96HV5)
Chain of UniProt Q96HV5 (Q96HV5 whole entry, looked up): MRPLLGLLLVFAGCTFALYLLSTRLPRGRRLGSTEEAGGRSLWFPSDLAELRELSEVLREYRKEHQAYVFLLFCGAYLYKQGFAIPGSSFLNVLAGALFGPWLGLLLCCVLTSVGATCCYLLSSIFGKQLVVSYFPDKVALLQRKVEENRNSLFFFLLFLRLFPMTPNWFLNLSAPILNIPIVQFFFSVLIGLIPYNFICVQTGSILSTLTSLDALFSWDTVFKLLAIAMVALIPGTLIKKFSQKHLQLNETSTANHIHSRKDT
inactive: [1] -0.123 | [19] -0.158 | [2] 0.024 | [3] -0.096 | [12] 0.088 | [4] 0.034 | [5] 0.092 | [13] -0.106 | [14] -0.047 | [20] -0.023 | [6] 0.139 | [15] 0.137 | [7] -0.001 | [17] -0.044 | [8] -0.138 | [9] 0 | [10] 0.025 | [18] 0.065

UBAP2L (UniProt F8W726)
inactive: [3] -0.074 | [12] -0.069 | [4] -0.012 | [5] -0.084 | [13] 0.067 | [14] 0.078 | [17] -0.072 | [8] -0.003

TRIM23 (UniProt P36406)
inactive: [1] 0.019 | [19] -0.031 | [11] 0.036 | [3] -0.078 | [4] 0.012 | [5] 0.039 | [14] 0.204 | [20] 0.143 | [6] 0.152 | [16] -0.122 | [7] 0.008 | [17] 0.128 | [8] -0.135 | [9] 0.001 | [10] -0.043 | [18] 0.115

WARS1 (UniProt G3V339)
inactive: [15] -0.123

TRPT1 isoform 4 (UniProt Q86TN4)
Chain of UniProt Q86TN4 (Q86TN4 whole entry, looked up): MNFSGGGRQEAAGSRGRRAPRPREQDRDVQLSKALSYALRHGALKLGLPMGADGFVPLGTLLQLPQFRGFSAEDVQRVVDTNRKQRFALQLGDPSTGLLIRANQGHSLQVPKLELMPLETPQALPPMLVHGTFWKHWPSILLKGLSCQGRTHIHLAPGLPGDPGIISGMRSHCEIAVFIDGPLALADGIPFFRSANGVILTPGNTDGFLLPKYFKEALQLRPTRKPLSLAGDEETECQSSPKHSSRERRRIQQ
inactive: [1] -0.088 | [19] -0.053 | [2] -0.194 | [3] -0.055 | [5] -0.061 | [20] -0.176 | [6] -0.011 | [10] 0.013 | [18] -0.105

WDR46, A0A0G2JJL1
inactive: [1] -0.108 | [19] 0.533 | [3] -0.167 | [12] -0.134 | [4] 0.039 | [5] -0.207 | [13] 0.154 | [20] -0.119 | [6] 0.086 | [15] -0.581 | [7] -0.157 | [8] 0.198 | [9] -0.125 | [10] 0.236

TRIQK (UniProt Q629K1)
Chain of UniProt Q629K1 (Q629K1 whole entry, looked up): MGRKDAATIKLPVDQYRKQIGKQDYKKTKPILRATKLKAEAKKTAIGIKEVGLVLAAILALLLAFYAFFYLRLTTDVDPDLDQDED
inactive: [1] -0.002 | [19] 0.1 | [11] -0.08 | [3] -0.142 | [5] 0.106 | [20] 0.003 | [6] 0.024 | [15] 0.072 | [16] 0.017 | [7] 0.073 | [8] -0.003 | [9] -0.006 | [10] 0.008 | [18] 0.182

TTC26
inactive: [8] -0.11 | [18] 0.105

XIAP (UniProt P98170)
Chain of UniProt P98170 (P98170 whole entry, looked up): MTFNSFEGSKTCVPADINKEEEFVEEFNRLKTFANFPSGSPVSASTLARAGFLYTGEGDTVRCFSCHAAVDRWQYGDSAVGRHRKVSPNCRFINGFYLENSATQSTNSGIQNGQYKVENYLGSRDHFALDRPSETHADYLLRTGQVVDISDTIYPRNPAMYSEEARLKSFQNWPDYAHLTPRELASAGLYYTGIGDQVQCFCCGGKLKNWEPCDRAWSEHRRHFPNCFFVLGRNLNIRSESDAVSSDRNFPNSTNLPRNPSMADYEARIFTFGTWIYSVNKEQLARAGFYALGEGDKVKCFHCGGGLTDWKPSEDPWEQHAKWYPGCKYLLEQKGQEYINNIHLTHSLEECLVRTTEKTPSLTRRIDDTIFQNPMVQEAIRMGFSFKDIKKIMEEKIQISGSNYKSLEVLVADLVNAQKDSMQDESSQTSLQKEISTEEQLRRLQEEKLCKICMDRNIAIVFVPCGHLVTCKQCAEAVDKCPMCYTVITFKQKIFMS
inactive: [19] 0.046 | [11] 0.008 | [2] 0.009 | [3] 0.089 | [12] 0.085 | [4] 0.115 | [5] 0 | [13] -0.01 | [14] 0.054 | [20] 0.125 | [15] 0.092 | [16] -0.09 | [7] 0.068 | [17] 0.061 | [8] -0.01 | [9] -0.036

WDR75 (UniProt Q8IWA0)
Chain of UniProt Q8IWA0 (Q8IWA0 whole entry, looked up): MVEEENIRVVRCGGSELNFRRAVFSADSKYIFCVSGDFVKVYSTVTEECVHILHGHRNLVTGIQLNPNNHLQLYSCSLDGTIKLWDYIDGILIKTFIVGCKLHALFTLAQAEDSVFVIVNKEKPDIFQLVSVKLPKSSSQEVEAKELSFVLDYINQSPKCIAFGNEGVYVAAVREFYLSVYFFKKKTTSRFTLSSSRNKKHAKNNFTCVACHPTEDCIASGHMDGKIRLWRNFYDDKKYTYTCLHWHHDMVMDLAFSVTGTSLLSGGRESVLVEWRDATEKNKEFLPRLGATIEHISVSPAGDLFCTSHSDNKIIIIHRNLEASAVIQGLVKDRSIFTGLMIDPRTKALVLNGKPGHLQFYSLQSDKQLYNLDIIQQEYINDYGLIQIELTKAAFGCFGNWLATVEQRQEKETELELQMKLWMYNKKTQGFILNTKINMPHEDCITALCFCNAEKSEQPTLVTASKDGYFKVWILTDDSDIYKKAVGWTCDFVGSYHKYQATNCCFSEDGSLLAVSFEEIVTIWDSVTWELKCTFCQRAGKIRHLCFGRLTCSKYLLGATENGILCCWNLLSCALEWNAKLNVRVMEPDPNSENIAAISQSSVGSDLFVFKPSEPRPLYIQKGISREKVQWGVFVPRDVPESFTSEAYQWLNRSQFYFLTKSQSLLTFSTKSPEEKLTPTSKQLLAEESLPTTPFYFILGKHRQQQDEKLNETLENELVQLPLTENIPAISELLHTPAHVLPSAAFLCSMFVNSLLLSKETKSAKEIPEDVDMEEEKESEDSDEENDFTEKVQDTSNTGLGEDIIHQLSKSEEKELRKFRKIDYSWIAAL
inactive: [1] -0.071 | [11] -0.078 | [2] 0.177 | [3] -0.054 | [12] -0.04 | [4] 0.198 | [5] -0.078 | [13] -0.011 | [6] -0.07 | [15] -0.03 | [16] 0.185 | [7] -0.082 | [8] -0.2 | [9] 0.112 | [10] 0.145 | [18] -0.219

UBE2D1 (UniProt P51668)
Chain of UniProt P51668 (P51668 whole entry, looked up): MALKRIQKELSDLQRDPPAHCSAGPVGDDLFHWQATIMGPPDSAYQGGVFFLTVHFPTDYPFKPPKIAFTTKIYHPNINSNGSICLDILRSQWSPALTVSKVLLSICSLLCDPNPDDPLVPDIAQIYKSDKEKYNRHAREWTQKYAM
inactive: [19] -0.003 | [11] -0.006 | [2] -0.083 | [3] 0.094 | [12] 0.137 | [4] -0.012 | [5] 0.002 | [13] -0.063 | [14] 0.021 | [20] 0.062 | [16] -0.004 | [7] 0.054 | [17] 0.047 | [8] -0.048 | [9] 0.102 | [18] 0.056

TOM1 (UniProt O60784)
Chain of UniProt O60784 (O60784 whole entry, looked up): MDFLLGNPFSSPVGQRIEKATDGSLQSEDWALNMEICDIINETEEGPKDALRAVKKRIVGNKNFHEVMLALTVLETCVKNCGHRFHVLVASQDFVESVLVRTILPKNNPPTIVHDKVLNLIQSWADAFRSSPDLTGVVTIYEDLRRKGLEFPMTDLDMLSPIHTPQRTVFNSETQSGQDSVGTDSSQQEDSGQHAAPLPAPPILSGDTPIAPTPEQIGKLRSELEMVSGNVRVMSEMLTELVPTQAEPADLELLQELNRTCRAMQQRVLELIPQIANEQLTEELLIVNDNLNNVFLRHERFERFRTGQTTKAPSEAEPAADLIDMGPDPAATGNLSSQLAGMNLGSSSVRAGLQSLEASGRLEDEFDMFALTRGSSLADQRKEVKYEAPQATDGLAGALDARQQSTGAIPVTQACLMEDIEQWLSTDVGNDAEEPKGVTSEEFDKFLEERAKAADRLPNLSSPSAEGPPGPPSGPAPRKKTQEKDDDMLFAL
inactive: [1] 0.078 | [19] -0.061 | [3] 0.103 | [5] 0.094 | [14] 0.171 | [20] -0.04 | [6] -0.054 | [15] -0.05 | [17] -0.018 | [8] 0.044 | [10] 0.052

TMEM268 isoform 3 (UniProt Q5VZI3)
inactive: [19] -0.064 | [11] 0.104 | [2] -0.135 | [3] 0.014 | [12] -0.25 | [4] -0.079 | [5] 0.001 | [13] 0.09 | [14] -0.088 | [20] -0.146 | [15] -0.308 | [16] -0.078 | [7] 0.371 | [17] 0.124 | [8] -0.073 | [9] -0.063 | [18] -0.227

TMEM8A (UniProt Q9HCN3)
Chain of UniProt Q9HCN3 (Q9HCN3 whole entry, looked up): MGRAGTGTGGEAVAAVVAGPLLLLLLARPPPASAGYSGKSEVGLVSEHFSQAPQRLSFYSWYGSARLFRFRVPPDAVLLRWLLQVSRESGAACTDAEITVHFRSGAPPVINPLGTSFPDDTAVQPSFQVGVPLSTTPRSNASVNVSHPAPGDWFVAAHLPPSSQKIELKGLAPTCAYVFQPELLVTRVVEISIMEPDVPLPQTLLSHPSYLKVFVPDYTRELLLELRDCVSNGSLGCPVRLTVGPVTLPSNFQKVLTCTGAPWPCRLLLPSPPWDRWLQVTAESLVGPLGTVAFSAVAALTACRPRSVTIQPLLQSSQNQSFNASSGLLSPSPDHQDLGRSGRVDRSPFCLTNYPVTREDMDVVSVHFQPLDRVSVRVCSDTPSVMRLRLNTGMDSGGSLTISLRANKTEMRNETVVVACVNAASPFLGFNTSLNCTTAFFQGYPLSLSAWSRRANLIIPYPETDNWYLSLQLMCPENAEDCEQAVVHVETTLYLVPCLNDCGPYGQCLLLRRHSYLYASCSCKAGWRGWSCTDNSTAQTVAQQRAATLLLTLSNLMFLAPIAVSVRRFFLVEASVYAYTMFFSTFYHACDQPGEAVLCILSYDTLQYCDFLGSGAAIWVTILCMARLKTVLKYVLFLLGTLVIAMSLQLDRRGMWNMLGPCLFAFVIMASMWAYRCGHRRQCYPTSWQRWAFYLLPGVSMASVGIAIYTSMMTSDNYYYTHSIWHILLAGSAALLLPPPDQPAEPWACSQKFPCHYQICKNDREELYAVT
inactive: [19] 0.188 | [11] -0.093 | [3] -0.153 | [12] -0.008 | [4] -0.038 | [5] 0.085 | [13] 0.065 | [14] 0.121 | [20] 0.425 | [16] 0.049 | [7] 0.394 | [17] 0.014 | [8] -0.026 | [9] -0.095 | [18] -0.065

USP48 (UniProt Q86UV5)
inactive: [19] -0.016 | [3] 0.19 | [4] 0.053 | [5] -0.031 | [20] 0.015

TXNRD1 isoform 7 (UniProt Q16881)
Chain of UniProt Q16881 (Q16881 whole entry, looked up): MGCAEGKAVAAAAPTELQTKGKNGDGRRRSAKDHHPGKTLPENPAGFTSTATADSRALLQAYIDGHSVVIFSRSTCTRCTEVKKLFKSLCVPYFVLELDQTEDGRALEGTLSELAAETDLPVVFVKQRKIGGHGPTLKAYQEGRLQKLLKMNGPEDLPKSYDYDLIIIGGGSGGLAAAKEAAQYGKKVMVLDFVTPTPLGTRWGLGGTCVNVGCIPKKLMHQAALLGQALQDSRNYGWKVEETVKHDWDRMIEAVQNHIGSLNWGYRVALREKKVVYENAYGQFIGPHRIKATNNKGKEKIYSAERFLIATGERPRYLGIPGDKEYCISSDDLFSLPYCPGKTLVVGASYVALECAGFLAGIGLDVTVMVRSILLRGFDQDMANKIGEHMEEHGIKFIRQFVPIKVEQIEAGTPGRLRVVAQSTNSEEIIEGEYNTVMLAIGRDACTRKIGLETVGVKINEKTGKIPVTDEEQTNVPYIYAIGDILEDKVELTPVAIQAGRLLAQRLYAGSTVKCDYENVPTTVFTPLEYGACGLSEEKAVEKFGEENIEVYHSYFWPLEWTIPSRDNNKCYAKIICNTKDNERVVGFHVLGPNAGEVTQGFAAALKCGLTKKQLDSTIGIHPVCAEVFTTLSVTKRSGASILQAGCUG
inactive: [19] -0.034 | [12] 0.242 | [13] -0.07 | [14] 0.037 | [20] 0.075 | [15] -0.026 | [7] -0.049 | [17] 0.125 | [9] -0.015

WARS1 (UniProt G3V3P2)
inactive: [19] 0.087 | [20] -0.07

TMEM219 (UniProt Q86XT9)
Chain of UniProt Q86XT9 (Q86XT9 whole entry, looked up): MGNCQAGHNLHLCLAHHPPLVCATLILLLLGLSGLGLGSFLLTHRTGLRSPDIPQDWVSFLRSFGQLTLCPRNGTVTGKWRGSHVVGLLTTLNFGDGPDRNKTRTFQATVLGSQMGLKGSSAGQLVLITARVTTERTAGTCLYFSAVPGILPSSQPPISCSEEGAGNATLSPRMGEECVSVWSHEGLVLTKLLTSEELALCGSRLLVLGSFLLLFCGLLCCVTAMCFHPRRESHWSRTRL
inactive: [19] -0.065 | [11] -0.181 | [2] -0.017 | [12] -0.011 | [4] -0.029 | [13] 0.058 | [14] -0.277 | [20] 0.049 | [15] -0.036 | [16] 0.114 | [7] -0.163 | [17] 0.034 | [8] -0.055 | [9] -0.241

WARS1 (UniProt G3V277)
inactive: [1] -0.163 | [19] 0.066 | [2] 0.127 | [3] 0.04 | [4] 0.021 | [5] 0.145 | [14] 0.095 | [20] -0.009 | [6] -0.001 | [17] -0.218 | [8] -0.206 | [10] 0.029

TVP23C (UniProt Q96ET8)
Chain of UniProt Q96ET8 (Q96ET8 whole entry, looked up): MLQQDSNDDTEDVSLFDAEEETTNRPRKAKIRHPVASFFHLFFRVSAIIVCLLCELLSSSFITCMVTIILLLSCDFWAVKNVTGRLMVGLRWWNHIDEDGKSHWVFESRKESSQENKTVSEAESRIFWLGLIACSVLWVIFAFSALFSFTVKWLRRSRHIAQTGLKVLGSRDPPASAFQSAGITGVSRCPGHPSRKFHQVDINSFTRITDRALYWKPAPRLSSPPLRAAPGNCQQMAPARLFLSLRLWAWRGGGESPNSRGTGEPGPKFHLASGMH
inactive: [11] -0.006 | [2] -0.124 | [3] 0.007 | [12] -0.024 | [5] 0.235 | [13] -0.14 | [14] -0.029 | [16] 0.03 | [7] -0.065 | [17] -0.016 | [8] -0.028 | [9] -0.092

WARS1 (UniProt G3V5U1)
inactive: [1] -0.557 | [19] 0.025 | [3] 0.391 | [5] -0.105 | [20] 0.092 | [6] 0.09 | [15] -0.282 | [10] -0.299

WDR4 isoform 3 (UniProt P57081)
Chain of UniProt P57081 (P57081 whole entry, looked up): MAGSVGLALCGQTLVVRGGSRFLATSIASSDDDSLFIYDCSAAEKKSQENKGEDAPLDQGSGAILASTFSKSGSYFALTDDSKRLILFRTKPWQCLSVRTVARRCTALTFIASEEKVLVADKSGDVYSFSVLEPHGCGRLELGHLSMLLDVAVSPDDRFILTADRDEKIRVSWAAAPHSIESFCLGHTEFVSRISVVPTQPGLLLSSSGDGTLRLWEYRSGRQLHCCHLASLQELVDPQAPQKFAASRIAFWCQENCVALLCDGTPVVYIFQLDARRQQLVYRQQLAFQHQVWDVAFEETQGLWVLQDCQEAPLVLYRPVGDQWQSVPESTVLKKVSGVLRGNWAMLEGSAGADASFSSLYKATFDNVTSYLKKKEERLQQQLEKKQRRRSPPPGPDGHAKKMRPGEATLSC
inactive: [19] -0.007 | [14] 0.359 | [20] 0.074 | [15] 0.125 | [17] -0.247
